In the supplement of paper PMC12350171:
Structures can show the parent of a compound that is named as a salt. Values without a mark were called inactive.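 Rule for the calls: active = normalised median growth AUC below 0.1 of DMSO control; inactive = AUC 0.1 or higher.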

test system: P. vulgatus RND KO; assay: growth AUC normalised to DMSO control (median) (fraction of control); higher = less growth inhibition, active = hit call of the paper; settings: 20 µM
Outline: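 Each strain went through two overnight passages under anaerobic conditions before growth in mGAM in 96-well plates, starting at OD578 0.01, with each compound from the approved-drug library at 20 μM and 1% DMSO. Inside an anaerobic incubator, OD578 was recorded every hour for 24 h. Growth curves were cut off at entry into stationary phase, and the area under the curve was calculated by the trapezoidal rule and normalised to vehicle wells on the same plate. Reported values are medians of three biological replicates.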
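Note: active when median AUC fell below 0.1.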

SMILES	growth AUC normalised to DMSO control
C=CCC1(CC(C)C)C(=O)NC(=O)NC1=O [Butalbital]	0.99
CC1C=CC=CCCC=CC=CC=CC=CC(OC2OC(C)C(O)C(N)C2O)CC2OC(O)(CC(O)C(O)CCC(O)CC(O)CC(O)CC(=O)OC(C)C(C)C1O)CC(O)C2C(=O)O (configuration not stated) [Nystatine]	0.988
O=C(CCCN1CCC2(CC1)C(=O)NCN2c1ccccc1)c1ccc(F)cc1 [Spiperone]	0.98
COc1ccc(OC)c(C(O)C(C)N)c1 (configuration not stated) [Methoxamine hydrochloride]	0.987
CC(C)(C)NCC(O)c1cc(Cl)c(N)c(Cl)c1 (configuration not stated) [Clenbuterol hydrochloride]	0.981
COc1ccc(CN2CCNCC2)c(OC)c1OC [Trimetazidine dihydrochloride]	1.01
CC[N+]1(C)CCCC(OC(=O)C(O)(c2ccccc2)c2ccccc2)C1 (configuration not stated) [Pipenzolate bromide]	1
NCC(O)c1ccc(O)cc1 (configuration not stated) [Octopamine hydrochloride]	1.02
CC(=O)NC1CCSC1=O (configuration not stated) [Citiolone]	1.03
O=[N+]([O-])O[C@@H]1CO[C@H]2[C@@H]1OC[C@@H]2O [Isosorbide mononitrate]	0.946
C=C1C[C@@H]2[C@H](CC[C@]3(C)C(=O)CC[C@@H]23)[C@@]2(C)C=CC(=O)C=C12 [Exemestane]	0.978
O=c1c2ccccc2[se]n1-c1ccccc1 [Ebselen]	1.04
